The source of these data is PMC7862700, “An all-to-all approach to the identification of sequence-specific readers for epigenetic DNA modifications on cytosine”.

What all share (assay): DAPPL (digital affinity profiling via proximity ligation, sequencing); 10 mM Tris-HCl pH 7.5, 50 mM NaCl, 1 mM DTT, 4% glycerol, room temperature, 30 min; GST-TFs on glutathione beads, 16-mer random dsDNA library, 0.1% formaldehyde crosslink after washing; high values mean tight binding
Holding throughout (conditions): protein: recombinant; tags: N-terminal GST; dsDNA, one strand shown

The target in one assay is T1, FLI1 (Homo sapiens, UniProt Q01543 1-452).
T1 sequence: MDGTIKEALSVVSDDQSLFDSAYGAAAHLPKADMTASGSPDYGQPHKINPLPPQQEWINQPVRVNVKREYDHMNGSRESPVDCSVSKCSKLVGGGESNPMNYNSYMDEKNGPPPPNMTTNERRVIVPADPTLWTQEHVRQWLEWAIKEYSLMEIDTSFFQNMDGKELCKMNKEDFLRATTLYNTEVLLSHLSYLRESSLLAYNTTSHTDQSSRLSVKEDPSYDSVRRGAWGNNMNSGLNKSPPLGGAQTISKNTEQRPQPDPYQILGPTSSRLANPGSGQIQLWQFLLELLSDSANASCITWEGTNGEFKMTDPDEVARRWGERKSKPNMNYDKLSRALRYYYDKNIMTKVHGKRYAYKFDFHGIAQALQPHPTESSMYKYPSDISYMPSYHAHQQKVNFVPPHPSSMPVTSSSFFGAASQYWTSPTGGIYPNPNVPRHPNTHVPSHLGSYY
Put shortly: (§1)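 Pools of DNA-barcoded human transcription factors, expressed in yeast as GST fusions on glutathione beads and combined with a tag-only sample, were incubated with 200 nmole of a 16-mer random double-stranded DNA library. Incubation took 30 min at room temperature in Tris/NaCl/DTT/glycerol buffer and was followed by washing, 0.1% formaldehyde crosslinking, proximity ligation (BsaI/T4 ligase, 1 h, 37 °C), PCR amplification and sequencing on an Illumina NextSeq500. Binding signal is the ratio of a hexamer's read frequency for a factor to its frequency for the tag-only sample.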

Another assay has as its target T2, GABPA (Homo sapiens, UniProt Q06546 1-454).
T2 sequence: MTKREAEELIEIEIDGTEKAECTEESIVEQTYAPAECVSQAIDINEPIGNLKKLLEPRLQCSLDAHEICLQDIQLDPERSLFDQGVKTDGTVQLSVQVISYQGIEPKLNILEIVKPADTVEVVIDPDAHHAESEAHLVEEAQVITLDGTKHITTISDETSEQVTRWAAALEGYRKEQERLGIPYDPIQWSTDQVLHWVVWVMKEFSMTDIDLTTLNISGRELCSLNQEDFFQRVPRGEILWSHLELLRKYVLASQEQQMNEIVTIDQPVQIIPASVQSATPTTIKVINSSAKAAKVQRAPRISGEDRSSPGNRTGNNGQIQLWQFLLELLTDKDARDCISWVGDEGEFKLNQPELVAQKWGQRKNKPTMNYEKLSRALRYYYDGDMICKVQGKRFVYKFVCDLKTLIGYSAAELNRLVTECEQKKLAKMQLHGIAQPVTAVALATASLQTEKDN
Summed up: as §1

The next assay deals with T3, ERG (Homo sapiens, UniProt P11308 1-479).
T3 sequence: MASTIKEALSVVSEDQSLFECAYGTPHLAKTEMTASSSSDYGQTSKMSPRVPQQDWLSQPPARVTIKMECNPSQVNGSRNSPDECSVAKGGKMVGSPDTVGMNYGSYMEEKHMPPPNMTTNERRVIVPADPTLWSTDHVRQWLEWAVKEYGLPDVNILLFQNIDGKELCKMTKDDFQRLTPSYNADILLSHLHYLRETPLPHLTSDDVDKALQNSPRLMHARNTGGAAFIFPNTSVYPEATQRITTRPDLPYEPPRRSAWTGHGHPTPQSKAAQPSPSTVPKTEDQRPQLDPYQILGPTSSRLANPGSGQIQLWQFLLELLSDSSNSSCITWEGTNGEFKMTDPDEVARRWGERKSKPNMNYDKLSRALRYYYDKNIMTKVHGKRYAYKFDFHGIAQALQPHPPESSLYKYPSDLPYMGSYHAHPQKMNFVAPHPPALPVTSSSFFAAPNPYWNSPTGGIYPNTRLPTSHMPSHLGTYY
Put shortly:
as §1

The target of another assay is ELF1 (Homo sapiens, UniProt P32519 1-619). Put shortly: as §1
Sequence of ELF1 (P32519 whole entry): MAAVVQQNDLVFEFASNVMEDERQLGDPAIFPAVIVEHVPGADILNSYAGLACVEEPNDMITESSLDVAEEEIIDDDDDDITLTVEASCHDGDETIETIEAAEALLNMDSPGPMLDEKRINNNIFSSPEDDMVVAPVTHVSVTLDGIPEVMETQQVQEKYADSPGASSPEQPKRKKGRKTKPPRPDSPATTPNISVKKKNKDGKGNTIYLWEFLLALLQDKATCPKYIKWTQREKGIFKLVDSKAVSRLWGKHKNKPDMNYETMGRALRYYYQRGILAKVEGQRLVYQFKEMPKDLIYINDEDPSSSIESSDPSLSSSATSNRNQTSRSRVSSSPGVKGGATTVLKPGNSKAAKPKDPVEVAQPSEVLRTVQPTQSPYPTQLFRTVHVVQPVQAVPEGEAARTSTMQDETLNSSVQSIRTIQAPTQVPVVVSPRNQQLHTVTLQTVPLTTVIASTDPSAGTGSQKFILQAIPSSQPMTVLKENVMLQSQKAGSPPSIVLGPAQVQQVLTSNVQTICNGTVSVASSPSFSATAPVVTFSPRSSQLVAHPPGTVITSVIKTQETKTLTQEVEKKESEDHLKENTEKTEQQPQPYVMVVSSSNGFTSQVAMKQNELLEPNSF
For the next assay, the target named is T4, EHF (Homo sapiens, UniProt Q9NZC4 1-300).
T4 sequence: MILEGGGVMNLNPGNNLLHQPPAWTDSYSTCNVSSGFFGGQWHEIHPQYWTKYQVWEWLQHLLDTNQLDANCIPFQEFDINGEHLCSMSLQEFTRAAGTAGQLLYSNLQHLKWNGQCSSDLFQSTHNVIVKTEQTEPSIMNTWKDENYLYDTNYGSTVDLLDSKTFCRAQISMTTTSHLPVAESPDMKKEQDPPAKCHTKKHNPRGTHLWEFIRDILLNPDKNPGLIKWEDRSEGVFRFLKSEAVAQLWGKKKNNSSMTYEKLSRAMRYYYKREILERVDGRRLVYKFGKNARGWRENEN
Summed up:
as §1

The target of the next assay is SPI1 (Homo sapiens, UniProt P17947 1-270). Put shortly: as §1
In a further assay the target is SPIB (Homo sapiens, UniProt Q01892 1-262). Put shortly: as §1
Sequence of SPIB (Q01892 whole entry): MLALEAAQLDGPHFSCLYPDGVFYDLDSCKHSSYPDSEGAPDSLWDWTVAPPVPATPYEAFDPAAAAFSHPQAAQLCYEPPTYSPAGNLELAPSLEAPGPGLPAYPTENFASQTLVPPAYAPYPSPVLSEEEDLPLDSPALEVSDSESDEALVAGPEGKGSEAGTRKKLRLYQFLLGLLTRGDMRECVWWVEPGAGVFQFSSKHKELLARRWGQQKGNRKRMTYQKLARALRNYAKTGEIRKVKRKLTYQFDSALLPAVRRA
The target of a further assay is T5, FEV (Homo sapiens, UniProt Q99581 1-238).
T5 sequence: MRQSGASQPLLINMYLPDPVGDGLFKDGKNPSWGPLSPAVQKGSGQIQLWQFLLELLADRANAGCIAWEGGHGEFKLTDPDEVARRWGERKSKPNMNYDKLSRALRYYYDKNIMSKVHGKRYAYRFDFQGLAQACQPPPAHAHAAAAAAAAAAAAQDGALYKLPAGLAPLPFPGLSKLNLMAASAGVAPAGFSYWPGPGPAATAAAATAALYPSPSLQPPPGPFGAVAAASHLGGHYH
Put shortly:
as §1

The target of another assay is ETV5 (Homo sapiens, UniProt P41161 1-510). Put shortly:
as §1

The target of a further assay is T6, SPIC (Homo sapiens, UniProt Q8N5J4 1-248).
T6 sequence: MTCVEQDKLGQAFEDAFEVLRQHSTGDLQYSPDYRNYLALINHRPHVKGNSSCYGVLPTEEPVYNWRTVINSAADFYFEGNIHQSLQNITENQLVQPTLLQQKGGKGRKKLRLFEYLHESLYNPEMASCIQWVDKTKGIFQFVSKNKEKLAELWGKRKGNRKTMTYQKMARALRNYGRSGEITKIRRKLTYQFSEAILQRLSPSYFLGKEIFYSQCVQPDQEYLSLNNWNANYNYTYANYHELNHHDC
Summed up: as §1

Another assay has as its target ELF4 (Homo sapiens, UniProt Q99607 1-663). Put shortly:
as §1

For another assay, the target named is ETV1 (Homo sapiens, UniProt P50549 1-477). Summed up: as §1
Sequence of ETV1 (P50549 whole entry): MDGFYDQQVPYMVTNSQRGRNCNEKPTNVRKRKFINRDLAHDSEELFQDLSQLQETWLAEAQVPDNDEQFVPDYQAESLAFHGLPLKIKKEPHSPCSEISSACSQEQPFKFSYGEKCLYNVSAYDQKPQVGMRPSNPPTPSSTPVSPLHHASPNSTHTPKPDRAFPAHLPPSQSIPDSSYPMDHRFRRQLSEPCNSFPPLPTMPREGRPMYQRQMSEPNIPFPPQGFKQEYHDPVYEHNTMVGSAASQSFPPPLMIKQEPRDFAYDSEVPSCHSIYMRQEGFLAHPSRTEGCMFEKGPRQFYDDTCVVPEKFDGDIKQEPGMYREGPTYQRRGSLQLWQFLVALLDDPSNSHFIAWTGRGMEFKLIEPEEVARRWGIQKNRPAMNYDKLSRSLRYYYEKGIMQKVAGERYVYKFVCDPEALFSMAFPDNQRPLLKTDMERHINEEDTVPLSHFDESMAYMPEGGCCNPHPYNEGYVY
Another assay deals with T7, ERF (Homo sapiens, UniProt P50548 1-548).
T7 sequence: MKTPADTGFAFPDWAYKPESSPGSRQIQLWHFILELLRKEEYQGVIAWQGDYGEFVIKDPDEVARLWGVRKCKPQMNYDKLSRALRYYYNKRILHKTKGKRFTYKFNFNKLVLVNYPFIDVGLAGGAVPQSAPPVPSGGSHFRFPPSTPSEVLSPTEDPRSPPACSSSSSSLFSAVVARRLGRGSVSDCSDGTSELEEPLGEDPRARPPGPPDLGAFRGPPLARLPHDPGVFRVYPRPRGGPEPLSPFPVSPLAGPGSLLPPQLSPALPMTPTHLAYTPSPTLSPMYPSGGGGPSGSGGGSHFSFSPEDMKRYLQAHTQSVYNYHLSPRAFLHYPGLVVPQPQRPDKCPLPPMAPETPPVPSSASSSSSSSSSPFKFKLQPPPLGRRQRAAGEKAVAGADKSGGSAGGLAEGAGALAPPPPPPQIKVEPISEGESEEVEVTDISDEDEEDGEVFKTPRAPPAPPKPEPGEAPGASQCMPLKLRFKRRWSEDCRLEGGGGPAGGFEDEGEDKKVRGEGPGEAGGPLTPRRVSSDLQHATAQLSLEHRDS
Put shortly:
as §1

The next assay has as its target T8, ETV3L (Homo sapiens, UniProt Q6ZN32 1-361).
T8 sequence: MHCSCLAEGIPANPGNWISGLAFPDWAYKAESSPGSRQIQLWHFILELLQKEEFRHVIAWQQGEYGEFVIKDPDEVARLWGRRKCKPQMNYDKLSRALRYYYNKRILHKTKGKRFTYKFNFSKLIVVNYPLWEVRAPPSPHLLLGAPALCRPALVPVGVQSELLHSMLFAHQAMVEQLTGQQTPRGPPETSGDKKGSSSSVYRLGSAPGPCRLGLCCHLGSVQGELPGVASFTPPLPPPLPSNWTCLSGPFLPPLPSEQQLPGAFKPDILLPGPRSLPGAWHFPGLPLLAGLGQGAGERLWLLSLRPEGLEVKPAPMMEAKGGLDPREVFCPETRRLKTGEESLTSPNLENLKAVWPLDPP
Summed up: as §1

The next assay addresses T9, ETS2 (Homo sapiens, UniProt P15036 1-469).
T9 sequence: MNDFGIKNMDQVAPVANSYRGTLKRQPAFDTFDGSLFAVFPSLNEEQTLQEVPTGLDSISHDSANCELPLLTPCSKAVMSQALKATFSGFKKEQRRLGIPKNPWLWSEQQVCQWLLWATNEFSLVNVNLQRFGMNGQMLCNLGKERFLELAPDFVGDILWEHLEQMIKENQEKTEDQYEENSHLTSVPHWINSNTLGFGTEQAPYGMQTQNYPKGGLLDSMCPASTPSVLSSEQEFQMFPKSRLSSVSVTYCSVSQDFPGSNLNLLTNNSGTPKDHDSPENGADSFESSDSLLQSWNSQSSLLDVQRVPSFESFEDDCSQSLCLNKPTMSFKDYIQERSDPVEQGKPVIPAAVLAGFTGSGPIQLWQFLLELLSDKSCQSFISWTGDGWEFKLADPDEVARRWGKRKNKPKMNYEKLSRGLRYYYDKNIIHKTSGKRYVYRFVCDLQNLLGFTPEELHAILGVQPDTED
Summed up:
as §1

Another assay addresses T10, SPDEF (Homo sapiens, UniProt O95238 1-335).
T10 sequence: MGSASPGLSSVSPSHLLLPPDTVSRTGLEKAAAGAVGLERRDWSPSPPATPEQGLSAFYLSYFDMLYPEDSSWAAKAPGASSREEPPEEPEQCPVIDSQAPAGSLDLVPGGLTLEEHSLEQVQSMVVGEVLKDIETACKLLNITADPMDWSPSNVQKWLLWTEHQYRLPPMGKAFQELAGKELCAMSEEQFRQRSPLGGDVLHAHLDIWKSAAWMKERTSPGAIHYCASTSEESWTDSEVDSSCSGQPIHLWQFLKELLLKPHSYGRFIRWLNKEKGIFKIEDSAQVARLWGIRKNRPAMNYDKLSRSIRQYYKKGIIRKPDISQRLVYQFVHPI
Summed up: as §1

The next assay addresses T11, ELF5 (Homo sapiens, UniProt Q9UKW6-2 1-255).
T11 sequence: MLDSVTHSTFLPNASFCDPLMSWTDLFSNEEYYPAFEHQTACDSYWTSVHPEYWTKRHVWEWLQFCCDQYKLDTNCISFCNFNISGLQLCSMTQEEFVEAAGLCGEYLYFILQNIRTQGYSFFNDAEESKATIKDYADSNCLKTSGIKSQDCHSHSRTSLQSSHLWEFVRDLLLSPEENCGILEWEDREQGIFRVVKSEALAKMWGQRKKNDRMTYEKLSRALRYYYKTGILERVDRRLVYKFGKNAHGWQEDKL
Summed up:
as §1

A further assay addresses T12, ETV3 (Homo sapiens, UniProt P41162-2 1-143).
T12 sequence: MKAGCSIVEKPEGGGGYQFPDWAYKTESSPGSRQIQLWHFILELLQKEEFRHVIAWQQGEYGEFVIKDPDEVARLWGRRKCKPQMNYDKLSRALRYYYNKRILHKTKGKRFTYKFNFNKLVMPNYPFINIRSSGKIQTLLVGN
Summed up:
as §1

In the next assay the target is ETV6 (Homo sapiens, UniProt P41212 1-452). Summed up: as §1
Sequence of ETV6 (P41212 whole entry): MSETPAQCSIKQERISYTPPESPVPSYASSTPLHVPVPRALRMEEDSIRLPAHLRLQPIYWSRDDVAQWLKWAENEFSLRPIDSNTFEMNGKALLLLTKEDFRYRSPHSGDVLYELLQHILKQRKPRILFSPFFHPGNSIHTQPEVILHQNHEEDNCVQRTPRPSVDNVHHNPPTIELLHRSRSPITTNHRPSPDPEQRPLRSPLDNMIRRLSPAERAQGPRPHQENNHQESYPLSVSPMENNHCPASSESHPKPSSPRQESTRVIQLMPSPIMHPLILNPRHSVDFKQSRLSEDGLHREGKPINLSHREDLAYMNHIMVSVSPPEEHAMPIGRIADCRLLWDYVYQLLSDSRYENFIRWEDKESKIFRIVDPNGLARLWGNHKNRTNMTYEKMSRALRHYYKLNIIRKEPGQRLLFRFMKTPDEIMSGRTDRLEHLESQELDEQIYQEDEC

Sequence of ELF4 (Q99607 whole entry): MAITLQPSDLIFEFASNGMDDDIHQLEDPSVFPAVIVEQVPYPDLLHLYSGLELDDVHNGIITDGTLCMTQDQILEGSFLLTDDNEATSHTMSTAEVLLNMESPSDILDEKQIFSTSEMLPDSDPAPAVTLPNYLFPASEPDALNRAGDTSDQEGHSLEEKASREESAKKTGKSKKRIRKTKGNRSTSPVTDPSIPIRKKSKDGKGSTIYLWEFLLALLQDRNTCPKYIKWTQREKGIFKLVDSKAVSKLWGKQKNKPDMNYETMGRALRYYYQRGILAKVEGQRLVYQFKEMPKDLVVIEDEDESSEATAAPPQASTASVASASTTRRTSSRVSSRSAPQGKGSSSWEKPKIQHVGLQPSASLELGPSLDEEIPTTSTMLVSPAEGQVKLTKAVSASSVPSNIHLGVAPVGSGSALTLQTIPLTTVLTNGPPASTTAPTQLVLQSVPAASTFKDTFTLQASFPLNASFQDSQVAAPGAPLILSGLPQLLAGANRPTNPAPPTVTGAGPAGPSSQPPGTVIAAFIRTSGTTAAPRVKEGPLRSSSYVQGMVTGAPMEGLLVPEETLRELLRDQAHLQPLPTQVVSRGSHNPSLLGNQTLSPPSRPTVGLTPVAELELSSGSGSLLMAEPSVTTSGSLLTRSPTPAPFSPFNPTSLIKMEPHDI
Sequence of ETV5 (P41161 whole entry): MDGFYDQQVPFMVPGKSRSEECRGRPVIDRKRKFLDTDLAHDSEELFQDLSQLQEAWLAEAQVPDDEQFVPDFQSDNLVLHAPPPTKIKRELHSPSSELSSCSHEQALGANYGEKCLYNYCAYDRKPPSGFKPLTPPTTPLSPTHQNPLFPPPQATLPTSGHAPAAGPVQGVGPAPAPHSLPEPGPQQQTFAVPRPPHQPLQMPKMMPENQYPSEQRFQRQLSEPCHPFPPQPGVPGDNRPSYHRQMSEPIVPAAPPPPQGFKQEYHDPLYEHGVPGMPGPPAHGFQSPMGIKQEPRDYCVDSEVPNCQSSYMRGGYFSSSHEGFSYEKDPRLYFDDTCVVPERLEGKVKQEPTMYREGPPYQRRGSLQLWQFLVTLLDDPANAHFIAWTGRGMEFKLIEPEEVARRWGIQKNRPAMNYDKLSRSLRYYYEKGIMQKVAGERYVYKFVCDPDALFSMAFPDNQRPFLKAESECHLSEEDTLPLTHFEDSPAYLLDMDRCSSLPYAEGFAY

As for GGTTTT, the binding signal was 1.22 fold enrichment (6-mer frequency, TF over GST control) with FLI1; 1.2 fold enrichment (6-mer frequency, TF over GST control) with GABPA; 1.1 fold enrichment (6-mer frequency, TF over GST control) with ERG; 1.11 fold enrichment (6-mer frequency, TF over GST control) with ELF1; 1.08 fold enrichment (6-mer frequency, TF over GST control) with EHF; 1.24 fold enrichment (6-mer frequency, TF over GST control) with SPI1. The binding signal in the assay with SPIB is 1.05 fold enrichment (6-mer frequency, TF over GST control); in the assay with FEV, 1.13 fold enrichment (6-mer frequency, TF over GST control); with ETV5, 1.11 fold enrichment (6-mer frequency, TF over GST control); in the assay with SPIC it was 1.04 fold enrichment (6-mer frequency, TF over GST control); in the assay with ELF4, 1.15 fold enrichment (6-mer frequency, TF over GST control); with ETV1, 1.15 fold enrichment (6-mer frequency, TF over GST control). Besides, the binding signal with ERF was 1.24 fold enrichment (6-mer frequency, TF over GST control); with ETV3L, 1.08 fold enrichment (6-mer frequency, TF over GST control); with ETS2 it was 1.1 fold enrichment (6-mer frequency, TF over GST control); with SPDEF, 1.07 fold enrichment (6-mer frequency, TF over GST control); in the assay with ELF5, 1.12 fold enrichment (6-mer frequency, TF over GST control); with ETV3, 1.14 fold enrichment (6-mer frequency, TF over GST control). For the same sequence, the binding signal in the assay with ETV6 is 1.05 fold enrichment (6-mer frequency, TF over GST control).
